For one sequence, binding signal results are on record in publication PMC7862700, “An all-to-all approach to the identification of sequence-specific readers for epigenetic DNA modifications on cytosine”.

Holding throughout (assay): DAPPL (digital affinity profiling via proximity ligation, sequencing); 10 mM Tris-HCl pH 7.5, 50 mM NaCl, 1 mM DTT, 4% glycerol, room temperature, 30 min; GST-TFs on glutathione beads, 16-mer random dsDNA library, 0.1% formaldehyde crosslink after washing; high values mean tight binding
Holding throughout (details): protein: recombinant; tags: N-terminal GST; dsDNA, one strand shown

One assay addresses T1, ELK1 (Homo sapiens, UniProt P19419 1-428).
T1 sequence: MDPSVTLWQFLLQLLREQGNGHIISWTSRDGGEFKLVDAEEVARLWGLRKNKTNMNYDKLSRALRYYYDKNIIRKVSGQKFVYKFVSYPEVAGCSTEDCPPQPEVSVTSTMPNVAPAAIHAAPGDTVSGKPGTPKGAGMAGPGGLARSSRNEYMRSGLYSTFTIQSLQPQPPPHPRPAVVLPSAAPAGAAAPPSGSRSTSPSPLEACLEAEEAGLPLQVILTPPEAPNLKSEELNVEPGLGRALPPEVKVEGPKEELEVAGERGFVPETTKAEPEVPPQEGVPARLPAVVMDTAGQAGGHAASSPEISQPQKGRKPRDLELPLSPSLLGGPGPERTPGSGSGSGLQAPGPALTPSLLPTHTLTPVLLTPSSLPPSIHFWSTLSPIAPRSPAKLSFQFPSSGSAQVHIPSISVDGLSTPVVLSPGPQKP
Put shortly:
(§1)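 Pools were built from human transcription factors expressed in yeast as GST fusions, captured on glutathione beads and DNA-barcoded, along with a tag-only sample. Incubation with 200 nmole of a 16-mer random double-stranded DNA library lasted 30 min at room temperature in Tris/NaCl/DTT/glycerol buffer, and was followed by washing, 0.1% formaldehyde crosslinking, proximity ligation, PCR amplification and Illumina NextSeq500 sequencing. Binding signal is the quotient of each hexamer's read frequency for a factor and its frequency for the tag-only sample.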

For another assay, the target named is T2, GABPA (Homo sapiens, UniProt Q06546 1-454).
T2 sequence: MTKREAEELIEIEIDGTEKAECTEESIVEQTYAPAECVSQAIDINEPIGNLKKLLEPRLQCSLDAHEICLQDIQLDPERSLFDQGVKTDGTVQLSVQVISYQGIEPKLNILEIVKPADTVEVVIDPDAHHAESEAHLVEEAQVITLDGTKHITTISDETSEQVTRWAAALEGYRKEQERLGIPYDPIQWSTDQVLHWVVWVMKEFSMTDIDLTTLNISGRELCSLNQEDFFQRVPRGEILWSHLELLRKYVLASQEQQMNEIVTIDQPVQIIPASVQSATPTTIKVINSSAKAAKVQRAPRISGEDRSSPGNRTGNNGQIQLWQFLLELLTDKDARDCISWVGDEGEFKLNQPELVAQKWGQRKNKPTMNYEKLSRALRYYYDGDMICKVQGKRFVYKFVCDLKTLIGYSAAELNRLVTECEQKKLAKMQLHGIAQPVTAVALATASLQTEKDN
The procedure, abridged: as §1

In a further assay the target is T3, ERG (Homo sapiens, UniProt P11308 1-479).
T3 sequence: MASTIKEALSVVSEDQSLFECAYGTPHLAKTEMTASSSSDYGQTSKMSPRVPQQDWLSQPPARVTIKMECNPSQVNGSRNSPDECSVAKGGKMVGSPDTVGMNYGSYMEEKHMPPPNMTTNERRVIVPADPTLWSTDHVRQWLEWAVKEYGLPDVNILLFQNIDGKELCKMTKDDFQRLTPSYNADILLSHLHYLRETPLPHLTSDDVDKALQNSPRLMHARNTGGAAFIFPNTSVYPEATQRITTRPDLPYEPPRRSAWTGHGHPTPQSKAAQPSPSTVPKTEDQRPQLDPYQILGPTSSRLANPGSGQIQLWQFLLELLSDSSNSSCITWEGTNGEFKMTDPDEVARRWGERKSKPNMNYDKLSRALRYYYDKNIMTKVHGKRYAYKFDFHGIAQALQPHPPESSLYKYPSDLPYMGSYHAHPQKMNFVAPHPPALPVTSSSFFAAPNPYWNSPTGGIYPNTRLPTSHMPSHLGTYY
Put shortly: as §1

The next assay deals with ELF1 (Homo sapiens, UniProt P32519 1-619). Put shortly:
as §1

The target of another assay is T4, EHF (Homo sapiens, UniProt Q9NZC4 1-300).
T4 sequence: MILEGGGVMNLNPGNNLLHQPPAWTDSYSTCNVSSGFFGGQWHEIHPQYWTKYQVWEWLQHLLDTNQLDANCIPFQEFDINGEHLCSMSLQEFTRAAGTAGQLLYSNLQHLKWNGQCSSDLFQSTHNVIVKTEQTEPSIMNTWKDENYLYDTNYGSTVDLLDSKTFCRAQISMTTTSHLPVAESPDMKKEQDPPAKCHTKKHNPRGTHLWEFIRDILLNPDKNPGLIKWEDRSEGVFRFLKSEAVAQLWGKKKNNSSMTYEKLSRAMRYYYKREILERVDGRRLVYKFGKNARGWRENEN
Put shortly:
as §1

In the next assay the target is SPI1 (Homo sapiens, UniProt P17947 1-270). Put shortly: as §1
For the next assay, the target named is SPIB (Homo sapiens, UniProt Q01892 1-262). Put shortly:
as §1

The next assay concerns the target T5, FEV (Homo sapiens, UniProt Q99581 1-238).
T5 sequence: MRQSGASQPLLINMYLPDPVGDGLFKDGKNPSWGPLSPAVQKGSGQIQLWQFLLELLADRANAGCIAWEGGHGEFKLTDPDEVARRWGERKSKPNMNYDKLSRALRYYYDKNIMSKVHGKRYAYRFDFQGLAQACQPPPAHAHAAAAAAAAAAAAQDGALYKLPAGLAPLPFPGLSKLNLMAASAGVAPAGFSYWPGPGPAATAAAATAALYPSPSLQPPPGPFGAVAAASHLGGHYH
The procedure, abridged: as §1

A further assay addresses ETV5 (Homo sapiens, UniProt P41161 1-510). The procedure, abridged:
as §1

For a further assay, the target named is ELF4 (Homo sapiens, UniProt Q99607 1-663). The procedure, abridged:
as §1

The target of the next assay is T6, ELK4 (Homo sapiens, UniProt P28324-2 1-405).
T6 sequence: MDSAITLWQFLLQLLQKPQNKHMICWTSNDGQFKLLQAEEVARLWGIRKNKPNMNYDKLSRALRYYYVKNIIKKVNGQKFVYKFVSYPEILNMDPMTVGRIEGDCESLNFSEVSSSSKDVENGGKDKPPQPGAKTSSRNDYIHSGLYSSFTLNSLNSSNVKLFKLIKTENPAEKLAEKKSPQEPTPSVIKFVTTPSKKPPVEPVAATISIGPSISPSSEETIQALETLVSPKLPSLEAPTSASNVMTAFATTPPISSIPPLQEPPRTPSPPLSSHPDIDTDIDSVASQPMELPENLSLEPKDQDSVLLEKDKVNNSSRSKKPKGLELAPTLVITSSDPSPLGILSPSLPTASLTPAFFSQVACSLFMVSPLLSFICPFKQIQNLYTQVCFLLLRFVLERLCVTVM
Put shortly: as §1

For a further assay, the target named is T7, ETV2 (Homo sapiens, UniProt O00321 1-342).
T7 sequence: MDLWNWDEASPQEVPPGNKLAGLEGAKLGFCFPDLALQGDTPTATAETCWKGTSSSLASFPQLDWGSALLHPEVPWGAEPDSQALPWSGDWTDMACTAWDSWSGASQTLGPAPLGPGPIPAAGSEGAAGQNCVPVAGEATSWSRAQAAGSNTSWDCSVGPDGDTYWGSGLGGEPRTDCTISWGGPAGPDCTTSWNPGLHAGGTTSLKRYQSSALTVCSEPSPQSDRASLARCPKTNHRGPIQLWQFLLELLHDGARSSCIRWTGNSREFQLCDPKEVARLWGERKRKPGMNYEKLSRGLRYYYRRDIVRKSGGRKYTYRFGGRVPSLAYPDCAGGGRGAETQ
Put shortly: as §1

The target in the next assay is T8, ETV3L (Homo sapiens, UniProt Q6ZN32 1-361).
T8 sequence: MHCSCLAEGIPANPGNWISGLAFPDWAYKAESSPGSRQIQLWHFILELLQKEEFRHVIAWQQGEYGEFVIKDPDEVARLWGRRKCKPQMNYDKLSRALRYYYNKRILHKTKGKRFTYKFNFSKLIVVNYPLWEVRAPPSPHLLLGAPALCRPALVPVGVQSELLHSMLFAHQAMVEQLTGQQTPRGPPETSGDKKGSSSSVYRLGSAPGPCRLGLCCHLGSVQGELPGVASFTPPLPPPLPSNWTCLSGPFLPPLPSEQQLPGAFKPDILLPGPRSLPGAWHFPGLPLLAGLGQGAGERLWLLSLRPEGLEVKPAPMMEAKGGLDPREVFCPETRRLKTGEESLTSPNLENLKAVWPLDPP
The procedure, abridged: as §1

A further assay deals with T9, SPDEF (Homo sapiens, UniProt O95238 1-335).
T9 sequence: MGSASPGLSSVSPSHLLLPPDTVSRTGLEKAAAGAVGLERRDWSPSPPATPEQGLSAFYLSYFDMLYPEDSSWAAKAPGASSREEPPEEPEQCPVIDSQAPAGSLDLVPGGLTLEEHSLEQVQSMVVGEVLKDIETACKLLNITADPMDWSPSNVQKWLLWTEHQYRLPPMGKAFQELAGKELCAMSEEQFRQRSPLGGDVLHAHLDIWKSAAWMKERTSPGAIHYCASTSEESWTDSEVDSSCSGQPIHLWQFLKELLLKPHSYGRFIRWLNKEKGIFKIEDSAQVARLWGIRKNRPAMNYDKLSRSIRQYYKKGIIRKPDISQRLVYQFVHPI
The procedure, abridged:
as §1

In a further assay the target is T10, ETV7 (Homo sapiens, UniProt Q9Y603 1-341).
T10 sequence: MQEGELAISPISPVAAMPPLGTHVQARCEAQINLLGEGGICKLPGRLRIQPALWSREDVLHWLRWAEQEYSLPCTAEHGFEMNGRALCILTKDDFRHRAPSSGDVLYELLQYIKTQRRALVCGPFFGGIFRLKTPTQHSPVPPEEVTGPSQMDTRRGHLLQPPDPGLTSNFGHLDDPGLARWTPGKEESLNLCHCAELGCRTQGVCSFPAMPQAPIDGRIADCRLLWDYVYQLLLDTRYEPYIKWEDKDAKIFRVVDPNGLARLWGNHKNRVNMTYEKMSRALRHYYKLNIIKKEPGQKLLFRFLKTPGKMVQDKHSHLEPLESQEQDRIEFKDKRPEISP
Put shortly:
as §1

A further assay deals with ETV6 (Homo sapiens, UniProt P41212 1-452). The procedure, abridged:
as §1

Sequence of ELF1 (P32519 whole entry): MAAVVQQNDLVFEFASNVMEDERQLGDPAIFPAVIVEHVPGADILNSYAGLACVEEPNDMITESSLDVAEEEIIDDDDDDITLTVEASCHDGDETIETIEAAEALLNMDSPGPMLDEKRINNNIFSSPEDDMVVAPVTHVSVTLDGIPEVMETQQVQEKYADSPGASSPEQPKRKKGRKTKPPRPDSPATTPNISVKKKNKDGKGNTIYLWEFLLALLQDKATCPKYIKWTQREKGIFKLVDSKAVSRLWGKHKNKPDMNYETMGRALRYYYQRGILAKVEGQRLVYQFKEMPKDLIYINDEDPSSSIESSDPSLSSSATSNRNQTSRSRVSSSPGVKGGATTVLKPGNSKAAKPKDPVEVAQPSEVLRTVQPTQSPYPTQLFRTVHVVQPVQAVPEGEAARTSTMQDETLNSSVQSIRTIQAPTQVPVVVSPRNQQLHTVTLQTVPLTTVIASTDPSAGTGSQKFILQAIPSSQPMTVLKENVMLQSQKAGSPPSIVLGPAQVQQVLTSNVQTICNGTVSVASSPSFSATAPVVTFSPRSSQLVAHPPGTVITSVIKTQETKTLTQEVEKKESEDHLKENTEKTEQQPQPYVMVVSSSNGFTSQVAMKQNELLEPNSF
Sequence of ETV6 (P41212 whole entry): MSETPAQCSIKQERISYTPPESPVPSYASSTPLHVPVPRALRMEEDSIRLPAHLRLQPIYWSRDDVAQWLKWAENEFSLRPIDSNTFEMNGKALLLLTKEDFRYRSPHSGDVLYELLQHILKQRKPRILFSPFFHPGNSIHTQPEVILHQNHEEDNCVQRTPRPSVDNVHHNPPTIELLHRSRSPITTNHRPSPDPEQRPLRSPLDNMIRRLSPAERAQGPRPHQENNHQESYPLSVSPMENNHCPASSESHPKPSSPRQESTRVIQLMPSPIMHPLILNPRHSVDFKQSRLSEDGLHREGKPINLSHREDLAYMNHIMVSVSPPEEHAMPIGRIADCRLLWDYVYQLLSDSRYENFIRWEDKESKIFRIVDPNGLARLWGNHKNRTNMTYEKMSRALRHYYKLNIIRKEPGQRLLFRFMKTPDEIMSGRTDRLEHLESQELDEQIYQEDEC
Sequence of SPIB (Q01892 whole entry): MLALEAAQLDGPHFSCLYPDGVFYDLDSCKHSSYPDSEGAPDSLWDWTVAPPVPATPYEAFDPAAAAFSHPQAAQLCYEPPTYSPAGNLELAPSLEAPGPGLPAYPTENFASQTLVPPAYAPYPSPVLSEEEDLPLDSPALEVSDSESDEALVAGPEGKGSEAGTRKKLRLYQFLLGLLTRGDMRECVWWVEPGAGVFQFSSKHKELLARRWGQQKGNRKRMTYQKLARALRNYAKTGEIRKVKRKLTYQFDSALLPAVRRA
Sequence of ETV5 (P41161 whole entry): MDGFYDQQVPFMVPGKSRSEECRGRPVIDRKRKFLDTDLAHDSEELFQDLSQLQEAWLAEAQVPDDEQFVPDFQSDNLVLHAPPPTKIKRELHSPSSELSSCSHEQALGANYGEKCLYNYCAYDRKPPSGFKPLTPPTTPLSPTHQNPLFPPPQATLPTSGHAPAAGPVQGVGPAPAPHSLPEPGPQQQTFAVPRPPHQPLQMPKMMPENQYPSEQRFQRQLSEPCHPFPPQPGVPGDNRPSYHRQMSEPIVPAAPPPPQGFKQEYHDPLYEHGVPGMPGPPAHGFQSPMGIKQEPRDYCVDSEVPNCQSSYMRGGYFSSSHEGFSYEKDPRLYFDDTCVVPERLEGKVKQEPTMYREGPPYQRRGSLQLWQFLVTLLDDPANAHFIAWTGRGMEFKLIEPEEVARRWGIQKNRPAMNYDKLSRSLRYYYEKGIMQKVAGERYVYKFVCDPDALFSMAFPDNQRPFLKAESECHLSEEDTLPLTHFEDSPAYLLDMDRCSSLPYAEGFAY
Sequence of ELF4 (Q99607 whole entry): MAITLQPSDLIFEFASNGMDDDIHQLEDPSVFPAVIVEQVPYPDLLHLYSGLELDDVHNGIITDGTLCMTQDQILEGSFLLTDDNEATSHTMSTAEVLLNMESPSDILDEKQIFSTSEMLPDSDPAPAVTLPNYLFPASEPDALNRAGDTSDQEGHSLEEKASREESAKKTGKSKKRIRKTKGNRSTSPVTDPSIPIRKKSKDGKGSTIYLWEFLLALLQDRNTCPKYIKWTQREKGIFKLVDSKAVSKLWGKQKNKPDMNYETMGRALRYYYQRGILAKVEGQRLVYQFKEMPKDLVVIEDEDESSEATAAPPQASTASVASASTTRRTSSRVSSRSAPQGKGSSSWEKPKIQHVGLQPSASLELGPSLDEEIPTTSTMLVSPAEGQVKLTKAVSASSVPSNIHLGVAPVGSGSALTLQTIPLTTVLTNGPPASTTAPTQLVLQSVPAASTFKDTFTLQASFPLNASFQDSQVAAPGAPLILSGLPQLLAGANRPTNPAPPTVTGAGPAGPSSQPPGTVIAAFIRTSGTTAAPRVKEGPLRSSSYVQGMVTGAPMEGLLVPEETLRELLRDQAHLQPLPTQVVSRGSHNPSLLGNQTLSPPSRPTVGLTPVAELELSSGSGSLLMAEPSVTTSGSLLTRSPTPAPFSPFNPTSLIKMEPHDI

For GTACGA, the binding signal with ELK1 was 1.03 fold enrichment (6-mer frequency, TF over GST control); with GABPA it was 1.14 fold enrichment (6-mer frequency, TF over GST control); with ERG, 1.04 fold enrichment (6-mer frequency, TF over GST control); with ELF1, 1.08 fold enrichment (6-mer frequency, TF over GST control); with EHF, 1.04 fold enrichment (6-mer frequency, TF over GST control); in the assay with SPI1 it was 1.05 fold enrichment (6-mer frequency, TF over GST control). Besides, the binding signal with SPIB was 1.05 fold enrichment (6-mer frequency, TF over GST control); in the assay with FEV it was 1.01 fold enrichment (6-mer frequency, TF over GST control); with ETV5 it was 1.02 fold enrichment (6-mer frequency, TF over GST control); in the assay with ELF4, 1.11 fold enrichment (6-mer frequency, TF over GST control); with ELK4, 1.04 fold enrichment (6-mer frequency, TF over GST control); with ETV2, 1.07 fold enrichment (6-mer frequency, TF over GST control). The binding signal with ETV3L is 1.09 fold enrichment (6-mer frequency, TF over GST control); in the assay with SPDEF it was 1.02 fold enrichment (6-mer frequency, TF over GST control); with ETV7, 1.16 fold enrichment (6-mer frequency, TF over GST control); with ETV6 it was 1.05 fold enrichment (6-mer frequency, TF over GST control).
